Most compounds without a hit are left out; they make up all but 4.6% or so of the library.
TRHR enhancer = allosteric enhancers of human TRH receptor; P34981; TRHR cells, fluo-8 calcium fluorescence, EC20 TRH enhancement; enhancement, % at 2 µM; hit rate 0.66% among 360,000; AID 493056; in the data active = enhancement above about 30%
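Enhancer read-out: after compound pinning and an initial kinetic agonist-mode read, an EC20 of TRH (10 nM final) was injected and fluo-8 calcium signal (Ex 480/Em 530) followed at 1 s/cycle for 100 cycles in TRHR-expressing cells.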
D1 PAM = potentiators of human D1 dopamine receptor; P21728; potentiation, % at 10 µM; hit rate 0.036% among 360,000; HEK293 TREx D1 cells, calcium flux, dopamine EC20 potentiation; in the data active = potentiation above about 30%
Target sequence (P21728 whole entry, looked up): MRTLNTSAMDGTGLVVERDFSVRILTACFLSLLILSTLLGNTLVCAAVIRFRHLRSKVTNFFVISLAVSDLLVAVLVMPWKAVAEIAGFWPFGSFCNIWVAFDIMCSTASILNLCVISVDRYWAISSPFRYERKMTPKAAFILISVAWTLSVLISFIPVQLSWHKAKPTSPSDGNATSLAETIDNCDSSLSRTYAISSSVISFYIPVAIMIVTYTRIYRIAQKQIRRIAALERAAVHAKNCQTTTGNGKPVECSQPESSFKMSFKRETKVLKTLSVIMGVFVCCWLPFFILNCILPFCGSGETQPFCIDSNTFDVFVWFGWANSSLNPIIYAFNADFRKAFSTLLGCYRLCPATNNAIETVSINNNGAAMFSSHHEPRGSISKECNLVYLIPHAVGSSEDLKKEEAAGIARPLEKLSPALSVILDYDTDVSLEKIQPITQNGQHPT
D1 agonist = activates the human D1 dopamine receptor; AID 504660; hit rate 1% among 360,000; HEK293 T-REx D1 cells, calcium flux, agonist mode; activation, % at 2 µM
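Agonism was scored from calcium flux recorded over 180 s (1 read/s) after pintool compound addition, following a 10-cycle baseline. Cells were inducible force-coupled HEK293 TREx D1, plated overnight at 30 C and loaded with no-wash calcium dye.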
D1 antag = blocks dopamine activation of the human D1 receptor. activity change, negative = inhibition, % at 10 µM. HEK293 TREx D1 cells, calcium flux, dopamine EC80; hits give low values. AID 504652. hit rate 3.2% among 360,000; in the data active = activity change below about -30%
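Tetracycline-induced HEK293 Trex D1 cells, force-coupled to calcium, dye-loaded; compounds added and read 180 s, then EC80 dopamine added and calcium flux tracked kinetically another 180 s.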
Epigenetic reg = derepresses silenced GFP reporter in murine cells; murine LDR cells, GFP reporter derepression, 30 h; hit rate 0.2% among 280,000; Potency, µM (doses to about 53.9 µM), hits mostly activators; active = well fitted activation curve with a large enough effect; inconclusive = small, poorly fitted or top-dose-only effect; note: nearly all actives have a fitted effect of over 60% in size
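Murine LDR cells carrying a silenced, genomically integrated CMV-driven GFP reporter were exposed to compound for 30 hours at 37 C. After PBS washes, GFP-positive cells (20–120 um objects) were counted by laser-scanning microplate cytometry.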
TRHR agonist = agonists of human TRH receptor; P34981; TRHR cells, calcium flux fluo-8, FDSS agonist mode; activation, % at 2 µM; hit rate 0.18% among 360,000; AID 493084
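Fluo-8-loaded TRHR cells; 10 s baseline, compound added, kinetic Ca2+ fluorescence read 1/s, agonist mode.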
Each line names hits and unclear results; the compound was inactive in the other large screens; ! = repeats disagree. Cut-off read from the data, not from the text of the source, unless noted: active = activation above about 30%; inactive = the rest.

CCc1cccc(NS(=O)(=O)c2ccc(-n3cccn3)cc2)c1	none
CC1CC(C)CN(CCOc2ccc(Cl)cc2Cl)C1 (centres undefined)	none
CCN(C(=O)CSc1nc2ccccc2n1CC(=O)NCc1ccc(OC)cc1)c1ccccc1	D1 agonist 35
CN1CCN(C(=O)CCN2C(=O)c3ccccc3C2=O)CC1	none
Cc1ccc(Nc2nc(-c3ccc(O)c(O)c3)cs2)nc1	none
COc1ccc(CC(=O)Nc2c(C(=O)Nc3ccccc3F)oc3ccccc23)cc1	none
CC1CCc2onc(C(=O)N3CCN(c4ccc(F)cc4)CC3)c2C1 (centres undefined)	none
S=C(NCCc1ccccc1)N/N=C/c1ccccc1Cl	D1 antag -33
COc1ccc(-n2c(SCc3ccccc3)nc3c([nH]c4ccccc43)c2=O)cc1	none
CCN1/C(=C/c2ccc3cc(C)ccc3[n+]2CC)Sc2ccccc21	Epigenetic reg inconclusive, TRHR agonist 50.2
COc1ccc(-c2noc(CN(C(=O)c3ccc4c(c3)OCO4)C(C)C)n2)cc1	none (no result: Epigenetic reg)
Oc1c(Br)cc(Br)cc1-c1nc2ccccc2s1	D1 antag -30
CCOC(=O)c1ccc(NC(=O)CSc2nc(-c3ccc(F)cc3)cc(C(F)(F)F)c2C#N)cc1	Epigenetic reg 7.1µM
CC1CCN(CCCCOc2ccccc2-c2ccccc2)CC1	D1 antag -59
CC(=O)Nc1cccc(C(=O)OCC(=O)c2ccccc2Cl)c1	none
O=C(CN1C(=O)NC2(CCc3ccccc32)C1=O)c1ccc2c(c1)OCCO2 (centres undefined)	none
Cc1ccc(C)n1C1CCS(=O)(=O)C1 (centres undefined)	none
Cc1ccc(N/N=C(\C#N)C(=O)c2ccsc2)cc1	D1 antag -46.6
CCn1cc(C2N3CC4(C)CN2CC(C)(C3)C4=O)c2ccccc21 (centres undefined)	D1 antag -76.5 (no result: D1 PAM)
O=C(NCc1ccc(F)cc1)c1cnc2n(c1=O)CCS2	D1 antag -37
O=C(NC1CCCc2ccccc21)c1ccc(Br)cc1 (centres undefined)	none
N#Cc1nc(Nc2cc(F)cc(F)c2)c2ncn(CC(F)F)c2n1	none (no result: Epigenetic reg)
COC(=O)c1cc2occc2n1CC(=O)Nc1ccc(N(C)C)cc1	none
COc1ccc(NC(=O)CC2C(=O)N(C)C(=S)N2CCc2ccccc2)cc1 (centres undefined)	D1 antag -41.2
O=C(O)/C=C/c1ccc2noc(-c3ccccc3)c2c1	TRHR enhancer 32.3
S=C(NCCc1ccccc1)Nc1ccc(Br)cc1	D1 antag -51
CCCCN(CC)C(=O)c1ccc2c(c1)NC(=O)c1ccccc1S2	D1 antag -44.6
CCOc1ccc2nc(N3CCN(C(=O)c4ccc5c(c4)CCCC5)CC3)sc2c1	none (no result: D1 antag)
COc1cc(/C=C2\SC(=S)N(NS(=O)(=O)c3ccc(C)cc3)C2=O)cc(OC)c1OC	none
CCc1cccc(NC(=O)Cn2cc(C=O)c3ccccc32)c1	D1 antag -30
Cc1ccc(/C=N/N(C)C2=NS(=O)(=O)c3ccccc32)o1	D1 antag -43
COC(=O)c1ccccc1NC(=O)C1CCCN(C(=O)c2cnn(-c3ccc(F)cc3)c2-n2cccc2)C1 (centres undefined)	none
CCOc1ccc(C(=O)NCc2ccncc2)cc1	none
Clc1ccc(CNc2ccc(CNc3ncn[nH]3)cc2)cc1	none
Cc1ccc(N(CC(=O)N2CCN(c3cccc(C)c3C)CC2)S(=O)(=O)c2c(C)nn(C)c2C)cc1	D1 antag -43
Cc1ccc(C)c(N2CCN(C(=S)Nc3ccc4nc(N5CCN(C)CC5)cc(C)c4c3)CC2)c1	D1 antag -60.7
COC(=O)c1sccc1NC(=O)Nc1ccc(C(C)=O)cc1	D1 antag -33 (no result: Epigenetic reg)
CCN(CC)c1ccc2c(O)cc(=O)oc2c1	none
Cc1c(NC(=O)Nc2ccc3c(c2)OCO3)cccc1[N+](=O)[O-]	D1 antag -44 (no result: Epigenetic reg)
CCCc1ccc(OCC(=O)Nc2sc3c(c2C(=O)OC)CCCCC3)cc1	none
Cc1ccc2ncc3c(-c4ccc(F)cc4)nn(CC(=O)Nc4ccccc4C)c3c2c1	none
Cc1ccc(CNS(=O)(=O)c2cc3c(cc2Cl)NC(=O)CO3)o1	none
Cc1ccc(C)c(OCCC(=O)OCC(=O)N2CCN(S(=O)(=O)c3ccc(Cl)cc3)CC2)c1	none (no result: Epigenetic reg)
CC(C)Oc1ccc(CNC(=O)C2CCCCN2S(=O)(=O)c2ccc(F)cc2)cc1 (centres undefined)	D1 antag -40
Cn1c(SCc2cccc3ccccc23)nnc1-c1ccco1	none
Cc1cc2cc(CN(Cc3cccs3)C(c3nnnn3C(C)(C)C)C(C)C)c3nnnn3c2cc1C (centres undefined)	none
NC(=S)N/N=C/c1coc2c(ccc3ccccc32)c1=O	none
COc1ccc(S(=O)(=O)c2cn(C)c3ccc(C)cc3c2=O)cc1	none
CCC(C)NC(=O)CSc1nc2ccccc2c(=O)n1Cc1ccc(OC)cc1 (centres undefined)	TRHR enhancer 32
COc1ccccc1C(=O)Nc1nc2nc(C)c(Cc3ccccc3)c(=O)n2[nH]1	none
COc1cccc(CNC(=O)C2CCN(S(=O)(=O)c3cnc[nH]3)CC2)c1	D1 antag -39
Cc1cccc(S(=O)(=O)Nc2cccc3c2C(=O)c2ccccc2-3)c1	D1 agonist 50
O=C1C=C[C@@H](O)[C@@H]2[C@H]3C(=O)N(c4ccc(F)cc4F)C(=O)[C@@H]3CC[C@@H]12	none (no result: TRHR enhancer, D1 PAM, D1 agonist, D1 antag, TRHR agonist)
Clc1ccccc1OCc1nc(-c2ccc(Br)o2)no1	D1 antag -41 (no result: D1 PAM)
Cc1cc(-c2nnc3n2N=C(c2ccc(-c4ccccc4)cc2)CS3)n[nH]1	D1 agonist 63
O=C(Nc1ccc(OC(F)(F)F)cc1)Nc1cccc([N+](=O)[O-])c1	D1 agonist 30, D1 antag -47, Epigenetic reg inconclusive
CCOc1cc(S(=O)(=O)NCc2cccs2)ccc1Cl	D1 antag -37
